# Source: PubChem BioAssay
# Active and inactive are the calls of the source.
# How the values were obtained:
# Albumin (Bos taurus) = Albumin (Bos taurus) (UniProt P02769); assay: bovine serum albumin binders on microarray, profiling panel, artefact control for SMM control protein annotation, biochemical, small-molecule microarray, Alexa647 label, 635/667 nm fluorescence (AID 1118); details: BSA-A647 binding, fluorescence 635 nm, higher = more signal;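 further: score merges 667 nm emission intensity and signal-to-noise per printed compound spot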
# Sequence of Albumin (Bos taurus) (P02769 whole entry, looked up): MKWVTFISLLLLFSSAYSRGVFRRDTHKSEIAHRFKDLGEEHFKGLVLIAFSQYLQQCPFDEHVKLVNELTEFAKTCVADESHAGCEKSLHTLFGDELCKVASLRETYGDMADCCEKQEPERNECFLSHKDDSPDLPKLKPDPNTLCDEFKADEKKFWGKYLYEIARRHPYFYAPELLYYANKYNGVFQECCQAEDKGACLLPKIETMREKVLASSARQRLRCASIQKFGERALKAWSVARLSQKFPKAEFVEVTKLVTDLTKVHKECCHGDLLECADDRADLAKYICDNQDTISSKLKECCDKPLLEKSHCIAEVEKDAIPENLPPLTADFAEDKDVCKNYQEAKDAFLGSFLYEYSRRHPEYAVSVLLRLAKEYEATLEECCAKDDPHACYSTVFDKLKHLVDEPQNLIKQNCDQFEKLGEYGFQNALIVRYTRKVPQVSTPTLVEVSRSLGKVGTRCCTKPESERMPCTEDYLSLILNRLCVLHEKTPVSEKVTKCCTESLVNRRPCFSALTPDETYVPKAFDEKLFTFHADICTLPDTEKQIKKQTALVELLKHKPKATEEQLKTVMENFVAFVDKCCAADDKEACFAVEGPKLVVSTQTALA
# [1] = small-molecule microarray binders of probe aXIP, primary screen, biochemical, NeuroSMM set, 635/667 nm fluorescence (AID 1119); details: higher = more signal, called active from +8 up or from −8 down;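 further: probe is the protein aXip251-270 applied at 1 µg/mL to compound-printed slides; binding of probe to printed compounds measured as 667 nm fluorescence plus signal to noise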
# [2] = small-molecule binders of probe aNOTCH3, primary screen, biochemical, small-molecule microarray, 635/667 nm fluorescence (AID 1120); details: higher = more signal;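 further: probe is a biotin-tagged antibody raised against NOTCH3 rather than NOTCH3 protein; score merges spot fluorescence near 667 nm with spot signal to noise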
# [3] = small-molecule binders of probe aNOTCH2, primary screen, biochemical, small-molecule microarray, 635/667 nm fluorescence (AID 1121); details: higher = more signal;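 further: score merges feature fluorescence read at 667 nm with its signal to noise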
# [4] = molecular target: Carbonic anhydrase 2 (Homo sapiens) (UniProt P00918); assay: CAII small-molecule binders, profiling panel, biochemical, small-molecule microarray, Alexa647-labelled CAII (AID 1122); details: CAII-A647 binding fluorescence, higher = more signal
# [5] = COS7 lysate on small-molecule microarray, probe aHis, 635 nm (AID 1123); details: COS7 cell lysate, fluorescence, higher = more signal;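 further: z-score combines 667nm fluorescence intensity with signal-to-noise per printed compound spot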
# [6] = compound binding in COS7 lysate, probe aLAP1, primary screen, cell lysate, small-molecule microarray (AID 1124); details: probe aLAP1, fluorescence, higher = more signal;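 further: lysate comes from COS7 cells expressing LAP1 and is applied at 0.3 µg/mL; score merges spot fluorescence near 667 nm with signal-to-noise over triplicate slides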
# Sam68 (KHDRBS1) = assay: Sam68 small-molecule binders, primary screen, biochemical, small-molecule microarray, 635 nm fluorescence (AID 1125); details: small-molecule microarray binding, higher = more signal;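 further: score merges 667 nm channel intensity with signal to noise over triplicate slides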
# [7] = test system: Chordin-like protein 2 (CHRDL2); assay: CHRDL2 small-molecule binders, primary screen, biochemical, small-molecule microarray, 635 nm fluorescence (AID 1126); details: small-molecule microarray binding, fluorescence 635 nm; higher = more signal;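 further: printed compound slides probed with Chrdl2 protein at 4 µg/mL for 1 h at 4 C; score merges 667 nm emission intensity with signal to noise over three replicate slides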
# [8] = molecular target: Concanavalin-A (Canavalia ensiformis) (UniProt P02866); assay: ConA small-molecule binders, primary screen, artefact control for SMM control protein annotation, biochemical, small-molecule microarray, Alexa647 label, 635 nm (AID 1127); details: ConA-A647 binding fluorescence, higher = more signal;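 further: z combines 667 nm emission intensity with signal-to-noise across three replicate slides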
# Sequence of Concanavalin-A (Canavalia ensiformis) (P02866 whole entry, looked up): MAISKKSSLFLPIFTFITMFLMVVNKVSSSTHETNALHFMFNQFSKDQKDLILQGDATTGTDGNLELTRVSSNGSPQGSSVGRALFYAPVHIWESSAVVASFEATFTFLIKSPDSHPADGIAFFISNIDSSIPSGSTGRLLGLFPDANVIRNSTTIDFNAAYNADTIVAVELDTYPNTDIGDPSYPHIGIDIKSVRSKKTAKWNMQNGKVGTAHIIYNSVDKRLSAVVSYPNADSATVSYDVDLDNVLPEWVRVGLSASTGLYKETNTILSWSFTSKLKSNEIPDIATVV
# [9] = anti-His antibody binders, primary screen, artefact control for SMM control protein annotation, biochemical, small-molecule microarray, 635 nm fluorescence (AID 1128); details: anti-His Alexa647 antibody binding, higher = more signal;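 further: score merges feature fluorescence with signal-to-noise for each printed compound spot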
# [10] = test system: Human papillomavirus type 1a E7 protein (residues 1-88); assay: HPV1a E7 small-molecule binders, primary screen, biochemical, small-molecule microarray, residues 1-88, 635 nm (AID 1129); details: small-molecule microarray binding, fluorescence 635 nm; higher = more signal
# [11] = molecular target: Focal adhesion kinase 1 (Homo sapiens) (UniProt Q05397); assay: small-molecule microarray binders of FAK, primary screen, biochemical, 635/667 nm fluorescence, BSA, DTT (AID 1130); details: PTK2 binding, 635 nm fluorescence, higher = more signal;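 further: composite of spot emission at 667 nm and signal to noise over triplicate slides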
# Sequence of Focal adhesion kinase 1 (Homo sapiens) (Q05397 whole entry, looked up): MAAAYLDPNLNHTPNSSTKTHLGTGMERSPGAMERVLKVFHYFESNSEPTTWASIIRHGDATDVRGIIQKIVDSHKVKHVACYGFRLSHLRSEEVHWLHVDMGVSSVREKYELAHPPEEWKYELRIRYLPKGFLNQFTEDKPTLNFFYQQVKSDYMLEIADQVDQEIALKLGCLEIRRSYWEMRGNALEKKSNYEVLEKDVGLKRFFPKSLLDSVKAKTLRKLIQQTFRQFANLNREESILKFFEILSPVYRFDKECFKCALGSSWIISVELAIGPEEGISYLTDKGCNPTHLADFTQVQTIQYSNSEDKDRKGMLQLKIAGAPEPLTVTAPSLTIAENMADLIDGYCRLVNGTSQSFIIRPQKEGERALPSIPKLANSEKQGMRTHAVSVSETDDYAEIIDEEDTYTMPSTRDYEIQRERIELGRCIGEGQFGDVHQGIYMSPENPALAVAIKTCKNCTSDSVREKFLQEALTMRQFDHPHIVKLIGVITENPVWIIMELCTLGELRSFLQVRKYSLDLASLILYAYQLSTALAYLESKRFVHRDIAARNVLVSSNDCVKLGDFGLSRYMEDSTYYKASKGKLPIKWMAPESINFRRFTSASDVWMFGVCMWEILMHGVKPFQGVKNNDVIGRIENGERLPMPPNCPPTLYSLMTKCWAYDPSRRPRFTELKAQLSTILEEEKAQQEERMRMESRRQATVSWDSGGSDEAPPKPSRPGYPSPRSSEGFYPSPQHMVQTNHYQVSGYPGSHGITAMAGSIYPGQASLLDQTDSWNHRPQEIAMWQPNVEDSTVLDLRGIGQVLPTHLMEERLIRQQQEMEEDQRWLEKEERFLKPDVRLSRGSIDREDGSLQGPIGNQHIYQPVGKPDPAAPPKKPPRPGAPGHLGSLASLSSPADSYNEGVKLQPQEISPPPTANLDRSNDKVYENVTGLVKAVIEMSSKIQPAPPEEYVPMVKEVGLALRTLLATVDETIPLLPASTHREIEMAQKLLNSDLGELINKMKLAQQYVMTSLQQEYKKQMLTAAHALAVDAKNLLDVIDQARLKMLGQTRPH
# [12] = test system: Fibrinogen (Alexa647-labelled); assay: fibrinogen binders on compound microarrays, profiling panel, artefact control for SMM control-protein annotation, biochemical, small-molecule microarray, 635/667 nm fluorescence (AID 1131); details: fibrinogen-A647 binding fluorescence, higher = more signal;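 further: z-score merges 667 nm fluorescence with per-spot signal-to-noise over triplicate slides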
# [13] = molecular target: Follistatin (Homo sapiens) (UniProt P19883); assay: follistatin binders on small-molecule microarrays, primary screen, biochemical, small-molecule microarray, 635/667 nm fluorescence (AID 1132); details: FST binding, 635 nm fluorescence, higher = more signal
# Sequence of Follistatin (Homo sapiens) (P19883 whole entry, looked up): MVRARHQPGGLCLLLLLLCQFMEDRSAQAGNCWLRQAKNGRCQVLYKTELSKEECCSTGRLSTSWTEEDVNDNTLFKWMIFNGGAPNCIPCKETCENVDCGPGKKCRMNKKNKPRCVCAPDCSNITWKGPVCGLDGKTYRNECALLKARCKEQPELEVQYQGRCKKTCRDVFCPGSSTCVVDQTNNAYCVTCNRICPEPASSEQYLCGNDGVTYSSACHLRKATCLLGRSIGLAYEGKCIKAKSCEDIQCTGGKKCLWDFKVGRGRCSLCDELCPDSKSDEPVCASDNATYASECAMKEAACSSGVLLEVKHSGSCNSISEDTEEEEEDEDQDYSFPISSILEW
# [14] = molecular target: Fibroblast growth factor 2 (Homo sapiens) (UniProt P09038); assay: FGF2 binders on small-molecule microarrays, primary screen, biochemical, small-molecule microarray, 635/667 nm fluorescence (AID 1133); details: small-molecule microarray binding, FGF2, fluorescence 635/667; higher = more signal
# Sequence of Fibroblast growth factor 2 (Homo sapiens) (P09038 whole entry, looked up): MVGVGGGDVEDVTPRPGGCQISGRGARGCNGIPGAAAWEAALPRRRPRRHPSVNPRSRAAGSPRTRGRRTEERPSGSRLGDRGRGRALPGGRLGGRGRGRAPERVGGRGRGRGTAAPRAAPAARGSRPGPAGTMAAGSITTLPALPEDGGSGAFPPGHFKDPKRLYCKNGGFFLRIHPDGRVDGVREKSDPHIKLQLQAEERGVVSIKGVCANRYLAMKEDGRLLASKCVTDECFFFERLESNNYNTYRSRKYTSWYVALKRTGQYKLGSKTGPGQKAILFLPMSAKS
# [15] = mitochondrial membrane potential change in A549 cells, profiling panel, cell-based, JC-1 fluorescence, basal, 24 h, 100 nL (AID 1138); details: higher = more signal;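 further: A549 lung adenocarcinoma cells under basal conditions with no added stimulus; test concentration not given here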
# Lefty1 = Lefty1 binders on small-molecule microarrays, primary screen, biochemical, small-molecule microarray, 635/667 nm fluorescence (AID 1139); details: small-molecule microarray binding, fluorescence 635/667; higher = more signal
# [16] = test system: wheat germ agglutinin (Triticum aestivum), Alexa647-labelled; assay: wheat germ agglutinin binders on compound microarrays, profiling panel, artefact control for SMM control-protein annotation, biochemical, small-molecule microarray, 635/667 nm fluorescence (AID 1140); details: WGA-A647 binding, 635 nm fluorescence, higher = more signal;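 further: score merges 667 nm feature emission with signal to noise over triplicate slides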
# [17] = molecular target: Luciferin 4-monooxygenase (Photinus pyralis) (UniProt P08659); assay: firefly luciferase enzyme inhibitors, primary screen, biochemical, luminescence, purified enzyme, 2006 set (AID 1141); details: SteadyGlo luminescence, 30 min, higher = more signal, called active from +8 up or from −8 down;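 further: cell-free assay with purified firefly luciferase at 100 ng per well in PBS; test concentration not given here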
# Sequence of Luciferin 4-monooxygenase (Photinus pyralis) (P08659 whole entry, looked up): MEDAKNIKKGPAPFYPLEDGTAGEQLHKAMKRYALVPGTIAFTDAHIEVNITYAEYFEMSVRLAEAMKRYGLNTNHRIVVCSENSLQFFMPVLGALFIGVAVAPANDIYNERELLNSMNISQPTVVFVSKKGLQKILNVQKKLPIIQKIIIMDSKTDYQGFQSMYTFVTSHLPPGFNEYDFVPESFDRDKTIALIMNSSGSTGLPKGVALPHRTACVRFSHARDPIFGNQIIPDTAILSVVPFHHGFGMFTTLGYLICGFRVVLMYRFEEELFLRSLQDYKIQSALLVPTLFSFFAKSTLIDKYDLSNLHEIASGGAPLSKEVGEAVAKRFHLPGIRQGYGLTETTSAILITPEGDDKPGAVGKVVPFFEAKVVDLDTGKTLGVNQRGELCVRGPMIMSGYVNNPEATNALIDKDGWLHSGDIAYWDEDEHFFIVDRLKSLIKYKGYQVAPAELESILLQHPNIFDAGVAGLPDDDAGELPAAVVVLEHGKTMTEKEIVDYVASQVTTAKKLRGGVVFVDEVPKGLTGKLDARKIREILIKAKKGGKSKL
SMILES,composite z-score (Albumin (Bos taurus)),composite Z-score [1],composite z-score [2],composite z-score [3],composite z-score [4],composite z-score [5],composite z-score [6],composite z-score (Sam68 (KHDRBS1)),composite z-score [7],composite z-score [8],composite z-score [9],composite z-score [10],composite z-score [11],composite z-score [12],composite z-score [13],composite z-score [14],z-score [15],composite z-score (Lefty1),composite z-score [16],z-score [17]
CCCCc1nc2c(c3c1C[C@H](C)OC3)CN(CCOc1ccccc1)CC2,0.674,0.202 (inactive),0.058,-0.11,0.221,0.686,0.135,1.06,0.726,0.975,0.818,0.334,-0.117,0.75,0.766,0.913,3.89,1.23,0.38,-1.94 (inactive)
CCOC(=O)NN=C1C[C@@H](O)[C@@H](O)[C@@H]2[C@@H]3C(=O)N(Cc4ccccc4)C(=O)[C@@H]3CC[C@H]12,-0.182,-0.374 (inactive),-0.183,-0.174,0.542,0.307,-0.4,-0.0882,0.194,1.12,0.347,-0.143,0.0254,0.706,0.0086,-0.227,-0.39,0.3,0.0439,0.746 (inactive)
CCN1C(=O)[C@H]2[C@H]3[C@H](O)[C@H](O)CC(=NNC(=O)OCc4ccc(OC)cc4)[C@@H]3CC[C@H]2C1=O,-0.254,0.0958 (inactive),0.0945,-0.0894,-0.403,-0.42,0.106,-0.362,0.0319,-0.205,0.0221,-0.562,0.0875,-0.193,-0.735,0.193,-0.0338,-0.524,0.0083,-0.207 (inactive)
CC(C)(C)N1C(=O)[C@H]2[C@H]3[C@H](O)[C@H](O)CC(=O)[C@H]3CC[C@H]2C1=O,0.472,0.403 (inactive),-0.0581,-0.155,0.0658,0.165,0.206,0.892,0.357,0.673,0.875,0.496,-0.246,0.584,0.558,0.399,-0.714,0.407,0.0902,0.206 (inactive)
C#CCCCON=C1[C@H]2CCn3c(=O)n(C)c(=O)n3[C@H]2[C@H](O)[C@@H]2O[C@H]12,-0.213,-0.496 (inactive),-0.0304,-0.169,-0.053,0.0971,0.723,0.406,0.833,0.543,0.196,0.746,-0.103,0.615,0.72,0.916,1,0.363,-0.0602,-1.25 (inactive)
COc1cccc([C@H]2Oc3ccc(OC)cc3C(=NOC[C@@H](C)[C@H](OCc3ccccc3)C(C)C)[C@@H]2O)c1,0.422,0.237 (inactive),-0.162,-0.0512,0.689,0.923,1.37,0.413,-0.269,0.0788,1.78,0.321,0.0885,0.069,0.232,0.0521,-0.789,0.709,0.872,-0.0981 (inactive)
